ssDAF-12 act – activates DAF-12 receptor from parasite S. stercoralis; HEK293 ssDAF-12/GRIP1 lit1-tk-luc reporter, luminescence; % of 3 µM dafachronic acid response; activation, % at 6.8 µM; hit rate 1% among 370,000;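 active = activation above the mean over all tested compounds plus 3 SD, cut at about 0.9% in these data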
hgDAF12 agonist – agonists of H. glycines DAF-12 nuclear receptor; hit rate 1.8% among 370,000; HEK293 GAL4-hgDAF12 UAS-luciferase reporter, agonist luminescence; normalized to butyrate control; activation, % at 6.8 µM;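 active = activation above a cutoff set at the mean of all screened compounds plus 3 SD, cut at about 10% in these data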
hcDAF12 agonist – activators of H. contortus DAF-12 nuclear receptor. HEK293 hcDAF-12 lit1-tk-luc reporter, luminescence; 0% DMSO, 100% Δ7-dafachronic acid. activation, % at 6.8 µM. hit rate 1.4% among 370,000. AID 652067;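 active = activation above the mean of all tested compounds plus 3 SD, cut at about 5.5% in these data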
DAX1 inh-1 – NR0B1 (DAX1) inhibition; hit rate 0.99% among 340,000; HEK293 Gal4-DAX1 luciferase reporter, luminescence; inhibition, % at 6.75 µM; P51843;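 active = inhibition above the mean over all tested compounds plus 3 SD, cut at about 4.2% in these data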;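 also: inhibition shows as a rise in luminescence from relieved DAX1 repression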
Target sequence (P51843 207-470 limits assumed): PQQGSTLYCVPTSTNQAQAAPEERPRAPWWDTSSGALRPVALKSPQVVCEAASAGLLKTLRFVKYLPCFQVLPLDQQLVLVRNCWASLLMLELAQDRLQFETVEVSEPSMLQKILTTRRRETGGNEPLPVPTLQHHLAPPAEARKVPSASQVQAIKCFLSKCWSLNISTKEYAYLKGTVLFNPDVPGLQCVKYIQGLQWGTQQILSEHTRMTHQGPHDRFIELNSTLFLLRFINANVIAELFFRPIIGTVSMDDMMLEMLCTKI
DAX1 inh-2 – blocks DAX1 repression of SF-1 activated StAR promoter; HEK293T StAR-luciferase reporter, SF-1/DAX-1 repression relief; inhibition, % at 6.8 µM; hit rate 1.1% among 370,000; AID 652010;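 active = inhibition above the mean over all tested compounds plus 3 SD, cut at about 3.6% in these data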;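 also: higher inhibition means more luminescence from relief of DAX-1 repression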
LXR ag – counter-screen for hcDAF-12 agonists: agonists of human LXR-beta; shares compounds with hcDAF12 agonist; HEK293 Gal4-LXR tk-luc reporter, luminescence, 24 h; normalized: DMSO 0%, positive control 100%; activation, % at 6.8 µM; 3,400 tested, under 10 active;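 active = mean percent activation of the reporter above a cutoff set as the average over tested compounds plus their standard deviation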
hcDAF12 conf – confirmation of H. contortus DAF-12 agonists; shares compounds with hcDAF12 agonist; HEK293 hcDAF-12 lit1-tk-luc reporter, luminescence; % of Δ7-dafachronic acid response; activation, % at 6.8 µM; hit rate 61% among 3,400;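 active = mean activation across triplicate tests above the threshold derived from the earlier primary screen, cut at about 5.5% in these data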
Of the large screens only hits and unclear results are named; the others gave an inactive call (follow-up assays come after a bar, where shown). Sampled rows, rich in hits. Any-hit rate of the full collection: about 4.1%.

CCc1ccccc1-c1cc(C(=O)OC)c2n(c1=O)CCC2	none (no result: DAX1 inh-1)
CCC(=O)Nc1cc2nn(-c3ccccc3)nc2cc1Cl	hcDAF12 agonist 7.3 | LXR ag inactive | hcDAF12 conf 13
C=CCN1C(=O)[C@H](CC(=O)NCc2ccc(OC)c(OC)c2)[C@@]2(C(=O)OCC)CCCC=C12	none (no result: DAX1 inh-1)
S=C(N/N=C/c1ccc(Cl)cc1)N1CCOCC1	hgDAF12 agonist 13, hcDAF12 agonist 7.2 | LXR ag inactive | hcDAF12 conf inactive
c1ccc2[nH]c(COCc3nc4ccccc4[nH]3)nc2c1	none (no result: DAX1 inh-1, DAX1 inh-2)
O=C(COc1ccccc1Cl)Nc1ccc(Cl)cn1	ssDAF-12 act 1.4, hgDAF12 agonist 15, hcDAF12 agonist 9.0 | LXR ag inactive | hcDAF12 conf 11
CCOC(=O)CC[C@H]1CC[C@]2(CCCN(C3CCCCC3)C2)O1	none (no result: DAX1 inh-1)
c1ccc2[nH]c(-c3cnco3)cc2c1	hcDAF12 agonist 6.7 | LXR ag inactive | hcDAF12 conf 7.3
COc1ccc(C(=O)NCCN2C(=O)C3C4C=CC(C4)C3C2=O)cc1OC (stereo not drawn)	none (no result: DAX1 inh-1)
Nc1ccc2nc(-c3ccc(-c4nc5ccc(N)cc5[nH]4)cc3)[nH]c2c1	none (no result: DAX1 inh-1)
Cc1ccc(N=Nc2c(C)[nH]n(C(N)=S)c2=O)cc1C	hcDAF12 agonist 9.2 | LXR ag inactive | hcDAF12 conf 12
COc1ccc(-c2cc(-c3nnc4sc(Cc5cccs5)nn34)[nH]n2)cc1	none (no result: DAX1 inh-1)
COC(=O)C1CN(C2CC2)CCS(=O)(=O)N1Cc1cn(Cc2ccc(Cl)cc2)nn1 (stereo not drawn)	none (no result: DAX1 inh-1)
COc1ccc(N=C2NN=C(c3c(C)[nH]c4ccccc34)CS2)cc1	none
O=C(CSc1ccc2ccccc2n1)c1ccccc1	ssDAF-12 act 1.4, hcDAF12 agonist 9.3 | LXR ag inactive | hcDAF12 conf 8.2
Cc1cc2nc(N3CCN(C(=O)c4ccco4)CC3)sc2cc1C	none
O=C(Oc1ccccc1/C=C\C(=O)c1cc2ccccc2o1)c1cccc(F)c1	hcDAF12 agonist 11 | LXR ag inactive | hcDAF12 conf 7.2
CSCCC(C(=O)Nc1c(C)cccc1C)N(Cc1ccccc1)Cc1ccccc1 (stereo not drawn)	none (no result: DAX1 inh-1)
CCOc1ccc(N=NC2C(=O)N(C(N)=S)N=C2C)cc1 (stereo not drawn)	ssDAF-12 act 0.9, hcDAF12 agonist 6.6 | LXR ag inactive | hcDAF12 conf inactive
O=C(O)c1cc(Cl)c2ccccc2c1O	hcDAF12 agonist 6.9 | LXR ag inactive | hcDAF12 conf inactive
N/C(CS(=O)(=O)c1ccccn1)=N\OC(=O)c1ccccc1Cl	hcDAF12 agonist 7.3 (no result: DAX1 inh-1) | LXR ag inactive | hcDAF12 conf inactive
c1ccc(Nc2nc(-c3ccccn3)cs2)cc1	ssDAF-12 act 1.3, hgDAF12 agonist 13, hcDAF12 agonist 13 | LXR ag inactive | hcDAF12 conf 11
O=C(NC(=S)Nc1nc2c(s1)CSc1ccccc1-2)c1ccccc1	hcDAF12 agonist 7.1 | LXR ag inactive | hcDAF12 conf 7.6
COc1cccc2c1C(=O)c1c(O)c3c(c(O)c1C2=O)C[C@@](O)(C(=O)CO)C[C@@H]3OC1CC(N)C(O)C(C)O1 (stereo partly drawn)	ssDAF-12 act 7.3, hcDAF12 agonist 11 | LXR ag inactive | hcDAF12 conf inactive
CC(=O)c1sc(NC(=O)c2oc3ccc(F)cc3c2C)nc1C	hcDAF12 agonist 6.9 | LXR ag inactive | hcDAF12 conf inactive
O=C(CNc1cccc2ccccc12)c1ccc([N+](=O)[O-])cc1	hcDAF12 agonist 6.8 | LXR ag inactive | hcDAF12 conf inactive
C[C@@H]1OCN(C)[C@H]2C[C@H]3c4[nH]c5cccc(-c6cccc(F)c6)c5c4CCN3C(=O)[C@@H]12	none (no result: DAX1 inh-1)
C#CCNC(=O)C[C@H]1C[C@@]2(C(=O)OC)C(=C[C@H](COCc3ccccc3)O[C@@H]2C)N(Cc2cccc3ccccc23)C1=O	none (no result: DAX1 inh-1)
O=[N+]([O-])c1cccc(N=Cc2sc3ccccc3c2O)c1	none (no result: DAX1 inh-1)
Cc1[nH]c2ccccc2c1C1=NNC(=Nc2ccc(F)cc2)SC1	hcDAF12 agonist 7.1, DAX1 inh-1 4.4 | LXR ag inactive | hcDAF12 conf inactive
CCOc1ccc(Br)cc1CNCCN1CCOCC1	hcDAF12 agonist 13 | LXR ag inactive | hcDAF12 conf inactive
O=C(CSc1nc2sc3c(c2c(=O)n1-c1ccc(Cl)cc1)CCC3)Nc1ccc(C(=O)O)cc1	hcDAF12 agonist 7.9 (no result: DAX1 inh-1) | LXR ag inactive | hcDAF12 conf inactive
COC(=O)c1c(C)oc(C)c1S(=O)(=O)N1CCCCC1	none
O=C(N/N=C/c1cccc2ccccc12)c1ccccc1Cl	none
C/C(=N\NC(=O)c1c[nH]c2ccccc12)c1ccc2c(c1)OCO2	hcDAF12 agonist 7.2 | LXR ag inactive | hcDAF12 conf inactive
CCn1c(/C=C/c2ccccc2Cl)nc2ccccc2c1=O	none
Cc1c(Cc2ccccc2)c(=O)oc2c(C)c(OCC(=O)NCC3CCC(C(=O)O)CC3)ccc12 (stereo not drawn)	hcDAF12 agonist 7.3 | LXR ag inactive | hcDAF12 conf inactive
CN(C)c1ccc(/C=N/Nc2nc3ccccc3o2)cc1	hcDAF12 agonist 7.7 | LXR ag inactive | hcDAF12 conf inactive
COc1ccc(Cn2ccc3ccc(-c4ccc5ccn(Cc6ccc(F)cc6)c5c4)cc32)cc1	none (no result: DAX1 inh-1)
C=CCOn1c(=O)c(-c2cc3ccccc3o2)[n+]([O-])c2ccccc21	ssDAF-12 act 1.8, hgDAF12 agonist 12, hcDAF12 agonist 11 | LXR ag inactive | hcDAF12 conf inactive
CC(=O)/C=C/c1ccc2ccccc2n1	hcDAF12 agonist 8.2 | LXR ag inactive | hcDAF12 conf inactive
CSc1ccc(C2c3[nH]c4ccccc4c3CCN2C(=O)c2ccnn2C)cc1 (stereo not drawn)	ssDAF-12 act 2.0, hcDAF12 agonist 10 | LXR ag inactive | hcDAF12 conf 8.3
CCOC(=O)c1ccc(NC(=O)CSc2nnc(SCc3cccc4ccccc34)s2)cc1	none (no result: DAX1 inh-1)
N/C(=N\OC(=O)c1cc(Br)ccc1Cl)c1cccnc1	none
O=[N+]([O-])c1cccc2[nH]c(CNc3nc(N4CCOCC4)nc4c3ncn4-c3ccsc3)nc12	none (no result: DAX1 inh-1, DAX1 inh-2)
O=C(N/N=C/c1ccccc1)C(O)c1ccccc1 (stereo not drawn)	hcDAF12 agonist 6.7 | LXR ag inactive | hcDAF12 conf 5.6
O=C1OCC(CO)(CO)N=C1NNc1ccccc1Cl	hcDAF12 agonist 9.0 | LXR ag inactive | hcDAF12 conf inactive
CC(=O)C1CCCN(C(=O)c2ccc3oc(CCc4ccccc4)nc3c2)C1 (stereo not drawn)	hcDAF12 agonist 7.0, DAX1 inh-2 3.9 | LXR ag inactive | hcDAF12 conf inactive
C/C(=C\C(=S)Nc1ccccc1)Nc1ccccc1	hcDAF12 agonist 9.6 | LXR ag inactive | hcDAF12 conf 6.1
O=C(Nc1ccsc1C(=O)O)c1ccc(Cl)cc1	ssDAF-12 act 3.0, hcDAF12 agonist 9.1 | LXR ag inactive | hcDAF12 conf 12
CCS/C(N)=N/N=C/c1cc(C)ccc1O	hcDAF12 agonist 7.9 | LXR ag inactive | hcDAF12 conf 6.2
